A selection: hits, their analogues and other compounds. The true share with any hit is near 6.6%.
KB-3-1 cytotox: qHTS assay for MDR1-selective chemotherapeutics: Primary screen using the parental adenocarcinoma cell KB-3-1. KB-3-1 viability, CellTiter-Glo ATP luminescence, 72 h. Potency, µM (top dose mostly 46.1 µM), usual class: cytotoxic. 1.4% of 400,000 active; also: nearly all actives have a fitted effect of over 60% in size
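Viability of parental KB-3-1 cells, measured by CellTiter-Glo luminescence, followed a 72 h incubation at 37 °C with pinned compounds in phenol-red-free DMEM containing 10% FBS.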
PTAP TSG101 blk: qHTS Assay for Iinhibitors of HIV-1 Budding by Blocking the Interaction of PTAP/TSG101 | Potency, µM (titrated, usually from 115 µM), most hits filed as inhibitors | AID 493005, 2010 | Fluorescence polarization, FITC-PTAP peptide / Tsg101 binding | 340,000 tested, under 10 active | Tumor susceptibility gene 101 protein (Homo sapiens), Q99816; active = well fitted inhibition curve with a large enough effect in the main read-out, with a control signal flat, not every such curve was filed as active; inconclusive = small, poorly fitted or top-dose-only effect, or effect the other way, or a change in a side signal; inactive = no such curve, though single readings can be large or run the other way
Target sequence (Q99816 whole entry, looked up): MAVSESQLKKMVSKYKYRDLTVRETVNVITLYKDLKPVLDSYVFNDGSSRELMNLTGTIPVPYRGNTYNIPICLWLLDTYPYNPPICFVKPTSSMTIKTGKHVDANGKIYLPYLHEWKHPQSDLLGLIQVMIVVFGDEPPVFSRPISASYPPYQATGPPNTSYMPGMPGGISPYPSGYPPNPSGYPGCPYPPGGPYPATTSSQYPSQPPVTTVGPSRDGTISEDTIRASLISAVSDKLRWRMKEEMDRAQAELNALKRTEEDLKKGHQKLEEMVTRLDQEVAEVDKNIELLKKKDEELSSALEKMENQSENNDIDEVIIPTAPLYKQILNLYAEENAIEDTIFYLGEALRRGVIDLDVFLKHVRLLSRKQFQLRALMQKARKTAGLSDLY
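Fluorescence anisotropy tracks displacement of a FITC-tagged PTAP peptide (50 nM) from the Tsg101 binding domain (10 uM), following a 20 min room-temperature incubation at pH 7.5.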
KB-V1 MDR tox: qHTS assay for MDR1-selective chemotherapeutics: Primary screen using the drug-selected MDR subline cells KB-V1 | KB-V1 MDR cells viability, CellTiter-Glo, 72 h | Potency, µM (series often up to 46.1 µM), most hits filed as cytotoxic | 3.4% of 400,000 active; also: nearly all actives have a fitted effect of over 60% in size
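Cytotoxicity via CellTiter-Glo luminescence after 72 h compound exposure at 37 degrees C. Cells: drug-selected KB-V1 line, DMEM phenol-red free plus 10% FBS. Compounds tested at multiple concentrations; normalized data fitted to concentration-effect curves.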
RGS4 inhibitor: Inhibitors of Regulator of G Protein Signaling (RGS) 4: qHTS | Regulator of G-protein signaling 4 (Homo sapiens), P49798 | Transcreener GDP fluorescence polarization, RGS4-accelerated GTP hydrolysis | Potency, µM (doses to about 114 µM), usual class: inhibitors | 0.039% of 390,000 active | AID 504845, 2011; also: nearly all actives have a fitted effect of over 75% in size
Target sequence (P49798 whole entry, looked up): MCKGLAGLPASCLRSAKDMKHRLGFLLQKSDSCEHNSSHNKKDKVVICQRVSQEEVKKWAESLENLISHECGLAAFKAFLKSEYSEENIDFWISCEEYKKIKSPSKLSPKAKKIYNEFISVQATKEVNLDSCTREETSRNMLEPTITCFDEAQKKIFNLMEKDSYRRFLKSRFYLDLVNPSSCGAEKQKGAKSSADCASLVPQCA
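MLSMR compounds (23 nl, pin-transferred) preincubated 10 min at room temperature with a 500nM (2x) first reagent, then RGS4 at 900nM (2x) plus Transcreener GDP mix added; fluorescence polarization (620/688 nm) read before and after 90 min at 30 °C.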
SW480 rereplic: A quantitative high throughput screen for small molecules that induce DNA re-replication in SW480 colon adenocarcinoma cells | 1.8% of 340,000 active | AID 624297, 2012 | SW480 DNA re-replication, Hoechst DNA content imaging, 48 h | Potency, µM (series often up to 46.1 µM), actives largely listed as activators; also: nearly all actives have a fitted effect of over 55% in size
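DNA re-replication was detected as more nuclei of elevated Hoechst intensity after 48 hr exposure to compound (23 nL pinned per well of 250 cells).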
MCF10A rereplic: A quantitative high throughput screen for small molecules that induce DNA re-replication in MCF 10a normal breast cells | MCF 10A DNA re-replication, Hoechst nuclear intensity, 48 h | Potency, µM (highest dose often 46.1 µM), hits mostly activators | 2.9% of 350,000 active | AID 624296, 2012; also: nearly all actives have a fitted effect of over 50% in size
A number is an active result; n = inactive; u = inconclusive; x = not tested or not shown; [ ] = dose if it differs, or a comment. Unless noted, calls follow the shape of the dose curve; as a rule, active = well fitted curve in the direction sought with a large enough effect; inconclusive = small, poorly fitted or top-dose-only effect, or another doubt; inactive = no such curve, though single readings can be large; an effect the other way counts as inactive or inconclusive.

SMILES | KB-3-1 cytotox | PTAP TSG101 blk | KB-V1 MDR tox | RGS4 inhibitor | SW480 rereplic | MCF10A rereplic
Cc1ccccc1NS(=O)(=O)c1ccc2[nH]cc(C(=O)N3CCCC3)c(=O)c2c1 | x | x | x | n | x | x
CCOC(=O)Cc1ccc(NC(=O)N(Cc2ccc(CC)cc2)Cc2cn[nH]c2-c2ccc(OC)cc2)cc1 | n | x | u | n | x | x
CN(C)CCNc1ncnc2c1sc1nc(N3CCOCC3)c3c(c12)CC(C)(C)SC3 | u | n | u | n | u | 21µM
N#CCc1ccc(NC(=O)Nc2cccc(Cl)c2)cc1 | u | n | 15µM | n | n | n
CCOc1ccc(NC(=O)c2cc(OC)nc3ccccc23)cc1 | 1.16µM | n | u | n | u | 23.1µM
O=C(CN1C(=O)C(c2ccc(F)cc2)=NC12CCCCCC2)Nc1ccc(F)c(Cl)c1 | x | x | x | n | x | x
Cc1cccc(-n2ncc3c(NCc4ccccn4)ncnc32)c1 | n | n | n | n | n | n
Cc1nc(NC(=O)c2ccc(F)cc2)sc1C(=O)Nc1ccc2c(c1)CCC2 | n | n | n | n | u | n
COc1oc(C(=O)NC2CCCCC2)c(-c2ccc(Cl)cc2)c1S(=O)(=O)c1ccccc1 | u | n | 4.6µM | n | u | n
CCOC(=O)CNC(=O)N1CCc2ccc(NC(=O)c3ccccc3Cl)cc2C1 | n | n | u | n | n | 7.3µM
CN1/C(=C/C(=O)c2nc(S(C)(=O)=O)ncc2Cl)C(C)(C)c2ccccc21 | u | n | u | u | 12µM | u
CCN1CCN(C(=O)/C(C#N)=C/c2ccc(OC(F)F)cc2)CC1 | n | n | n | n | n | n
C[C@@H]1C(SC2Cn3cnc[n+]3C2)=C(C(=O)[O-])N2C(=O)[C@H]([C@@H](C)O)[C@@H]12 (some centres undefined) | x | x | x | x | n | n
CCOc1ccc(N(CC(=O)Nc2cc(Cl)ccc2C)S(C)(=O)=O)cc1 | n | n | n | n | 18.4µM | u
O=C(CSc1nccn(-c2ccc(Br)cc2)c1=O)NCc1ccccc1 | n | n | 13µM | n | n | n
O=C(Nc1cc(-c2nc3ncccc3o2)ccc1Cl)c1ccc([N+](=O)[O-])o1 | 3.7µM | n | u | n | 1.3µM | 1.3µM
O=[N+]([O-])c1ccc(N=NN(CCO)CCO)cc1 | n | n | n | n | 23µM | n
CC(C)Nc1ncnc2c1cnn2-c1ccc(Cl)cc1 | 7.31µM | n | u | n | n | n
CC(=NNC(=S)N1CCN(C2CCCCCC2)CC1)c1ccccn1 | u | n | u | u | u | 16.4µM
Cc1cccc(NCC(=O)N/N=C/c2cccc(Br)c2)c1 | n | n | u | n | n | n
COc1ccc(-c2cc(C(=O)Nc3cccc(O)c3)on2)cc1OC | n | x | n | n | x | x
O=S(=O)(NCCc1ccccc1)c1cccc2nsnc12 | n | n | u | n | u | 5.2µM
O=C(c1noc2c1CCCCC2)N1CCN(c2cccc(Cl)c2)CC1 | x | x | x | n | x | x
O=C(CNCc1ccccc1Cl)Nc1ccccc1N1CCCCC1 | n | n | n | n | n | u
CC(=O)c1cc(-c2ccccc2)n(CC(=O)N2CCN(C3CCCC3)CC2)c1C | n | n | n | n[11.4 µM] | n | n
SMILES | KB-3-1 cytotox | PTAP TSG101 blk | KB-V1 MDR tox | RGS4 inhibitor | SW480 rereplic | MCF10A rereplic
O=C(Nc1ccc(F)cc1)c1nn(-c2ccccc2)c(=O)cc1Cl | 4.6µM | n | u | n | u | u
COc1ccc(N(CC(C)C)S(=O)(=O)c2nnc(NC(=O)c3cccs3)s2)cc1 | x | x | x | n | x | x
COc1ccc(-c2nc3ccccc3o2)cc1NC(=O)COc1ccc(C)c(C)c1 | 5.8µM | x | u | n | x | x
CNS(=O)(=O)c1cc(-c2nnc(Nc3cc(C)ccc3C)c3ccccc23)ccc1C | n | x | n | n | x | x
CCSc1nnc(NC(=O)c2cccc(S(=O)(=O)N(C)c3ccc(C)cc3)c2)s1 | n | n | 15µM | n | 18µM | u
O=C(CN1/C(=C(/O)c2ccccc2)C(=O)c2ccccc2S1(=O)=O)c1ccccc1 | u | n | 1.46µM | n | n | n
FC(F)Oc1ccc(NC(=S)NC23CC4CC(CC(C4)C2)C3)cc1 | 23µM | n | 16µM | n | n | n
Cn1cc(C2NC(=O)c3ccccc3N2)c2ccccc21 (centres undefined) | 1.2µM | n | 1.5µM | n | 5.8µM | 2.9µM
COc1ccc2c3c(c(=O)oc2c1OCC(=O)O)CCCC3 | n | n | n | n | n | n
Cc1nc2ccccc2nc1/C=C/c1ccc(N(C)C)cc1 | 5.2µM | x | u | x | x | x
O=C(Nc1ccc(CN2CCCCC2)cc1)Nc1ccc(Br)cc1Cl | 13µM | n | u | n | u | 16µM
CCC1CCCCN1C(=O)CSc1n[nH]c(-c2ccccc2Cl)n1 (centres undefined) | n | x | n | n | x | x
CC(=Nc1ccc(Br)cc1)c1sc2ccccc2c1O | n | n | n | n | n | n
O=C(CCN1C(=O)/C(=C/c2ccccc2)SC1=S)N1CCCCCC1 | u | n | u | n | u | u
O=C(N/N=C/c1ccc(Cl)cc1)c1cc2c(s1)-c1ccccc1CC2 | 21µM | n | u | n | u | u
CCn1cc(C(=O)N2CCN(c3cccc(C)c3C)CC2)c2cc(OC)c(OC)cc2c1=O | n | x | n | n | x | x
CCc1cccc2sc(N3CCN(C(=O)c4ccc([N+](=O)[O-])o4)CC3)nc12 | u | n | u | n | u | 3.7µM
O=C(Nc1ccccc1F)c1ccc([N+](=O)[O-])s1 | u | n | u | n | 15µM | u
Cc1ccccc1NC(=O)CN(c1ccc(Cl)cc1Cl)S(=O)(=O)c1ccccc1 | n | x | n | n | x | x
Cc1cc(C)cc(-n2cnc3cc(C(=O)NC4CCCCCC4)ccc32)c1 | x | x | x | n | x | x
Cc1ccc2onc(CNC(=O)N3CCN(c4cccc(C)c4C)CC3)c2c1 | n | x | n | n | x | x
N#C/C(=C\c1cn(CC(=O)N2CCCCC2)c2ccccc12)C(=O)NCc1ccc2c(c1)OCO2 | n | n | 26µM | n | 1.6µM | n
COc1cc2c(cc1OC)C(COc1ccc(F)cc1)N(C(=O)c1cccc(F)c1)CC2 (centres undefined) | n | x | n | n | x | x

Screens: PubChem, National Center for Advancing Translational Sciences (NCATS)
